Screening data (PubChem BioAssay)
ATXN2 expr inh: reduces ATXN2 reporter expression in HEK-293 cells; HEK-293 ATXN2-luciferase reporter, luminescence, 24 h; Potency, µM (highest dose often 57 µM), usual class: inhibitors; 0.72% of 360,000 active; also: nearly all actives have a fitted effect of over 55% in size
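ATXN2-luciferase reporter cells (luciferase flanked by upstream and downstream ATXN2 gene portions) were treated 24 h at 37 °C with compounds at up to 57 uM. SteadyGlo luminescence gave expression; GF-AFC fluorescence gave viability.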
Nrf2 inh: blocks Nrf2 signaling | A549 ARE-Fluc reporter, luciferase luminescence, 18-24 h | Potency, µM (top dose mostly 46 µM), hits mostly inhibitors | 2.1% of 360,000 active; also: nearly all actives have a fitted effect of over 60% in size
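A549 ARE_Fluc cells, 5000/well, 5% FBS OPTI-MEM; compounds in dose-response, 18-24 h at 37 °C/5% CO2; CellTiter-Fluor viability read (Ex 405/Em 525), then BugLite luciferase luminescence = Nrf2 activity.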
S2 tox: reduces viability in counter-screen for ATXN expression inhibitors; S2 cells (HEK-293 line with an ATXN2-luciferase reporter) viability, CellTiter-Fluor protease fluorescence, 24 h; Potency, µM (titrated, usually from 56.7 µM), most hits filed as cytotoxic; 0.49% of 400,000 active; also: nearly all actives have a fitted effect of over 40% in size
Nrf2 ARE act: activates Nrf2 signaling | AID 624171 | AREc32 ARE-luciferase reporter (MCF7-derived line), luminescence, 24 h | 0.31% of 410,000 active | Potency, µM (top dose mostly 46.1 µM), hits mostly activators; also: nearly all actives have a fitted effect of over 65% in size
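Reporter line AREc32 (ARE-Fluc), seeded overnight in OPTI-MEM with 5% FBS; compound pin-transferred, 24 hr at 37 deg C, 5% CO2; luminescent read-out.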
A549 tox: counter-screen for Nrf2 inhibitors: cytotoxicity in A549 cells; A549 ARE-Fluc cells, CellTiter-Fluor viability, 18-24 h; Potency, µM (top dose mostly 46 µM), actives largely listed as inhibitors; 0.16% of 390,000 active
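A549 ARE-Fluc cells in 5% FBS OPTI-MEM, 5000 cells/well, rested 2 h then exposed to compounds in concentration-response for 18-24 h at 37 °C. Viability by CellTiter-Fluor fluorescence (Ex 405/Em 525) after 30 min; luciferase luminescence (BugLite, 15 min, RT) read afterwards.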
Each line names hits and unclear results; the compound was inactive in the other large screens; ! = not active in a repeat. Shown are actives, neighbours in structure and some others; about 2.9% of the full set was active somewhere. Calls follow the shape of the dose curve; as a rule, active = well fitted curve in the direction sought with a large enough effect; inconclusive = small, poorly fitted or top-dose-only effect, or another doubt; inactive = no such curve, though single readings can be large; an effect the other way counts as inactive or inconclusive.

Cn1nc(C(F)(F)F)c(/C=N/OC(=O)c2ccccc2)c1Cl	none
CO[C@@]12[C@H](COC(N)=O)C3=C(C(=O)C(C)=C(N)C3=O)N1C[C@@H]1N[C@@H]12	ATXN2 expr inh 1.72µM!, Nrf2 inh inconclusive, S2 tox inconclusive
COc1ccc(-c2nc(CSCC(=O)N3CCN(c4cccc(C)c4C)CC3)c(C)o2)cc1OC	ATXN2 expr inh inconclusive, S2 tox 32µM (no result: Nrf2 inh)
NC(N)=NC(=O)Cc1c(Cl)cccc1Cl	Nrf2 inh 8.2µM
CCC(C)NC(=O)CSCc1nc(-c2ccc(C)cc2)oc1C (stereo not drawn)	none (no result: ATXN2 expr inh, S2 tox)
CCc1ccc(-c2cc(C(=O)N/N=C/c3c[nH]c4ccccc34)[nH]n2)cc1	Nrf2 inh inconclusive, S2 tox inconclusive
Cc1ccc2nc(N/C(=N/S(=O)(=O)c3cccs3)c3ccccc3Cl)sc2c1	Nrf2 inh inconclusive
CCOC(=O)N1CCN(C(=O)CSc2nnc(CNC(=O)c3c(F)cccc3Cl)o2)CC1	Nrf2 inh inconclusive, A549 tox inconclusive
COc1cc(C2c3cc4c(cc3OC(N3CCCC3)C2C)OCO4)cc(OC)c1O (stereo not drawn)	none
Cc1noc(C)c1COc1ccccc1C(=O)NNC(=O)c1ccccc1F	Nrf2 ARE act 10µM
O=C(Nc1ccc(Br)cc1)c1ccc(F)c(S(=O)(=O)NCc2cccs2)c1	Nrf2 inh 12µM
CC(=O)c1ccccc1OCC(=O)Nc1cccc(S(=O)(=O)N2CCCC2)c1	Nrf2 inh 13µM, S2 tox inconclusive (no result: ATXN2 expr inh)
CCOC(=O)c1ccc(N2C(=O)c3n[nH]c(-c4cccs4)c3C2c2ccc(C(C)C)cc2)cc1 (stereo not drawn)	Nrf2 inh 23µM, A549 tox inconclusive
Cn1c(Cc2cccc3ccccc23)nnc1SCC(=O)N1CCN(c2ccccc2)CC1	ATXN2 expr inh inconclusive, Nrf2 inh inconclusive
CCOC(=O)/C(C#N)=N/Nc1c(C)n(C)n(-c2ccccc2)c1=O	Nrf2 inh inconclusive
Cc1cccc(CS(=O)(=O)c2ncc(Cl)c(C(=O)Nc3c(C)cccc3C)n2)c1	Nrf2 inh 15µM, S2 tox inconclusive, A549 tox inconclusive
CCc1ccccc1NC(=O)c1cc(S(=O)(=O)N2CCc3ccccc32)cn1C	none
COc1c(O)ccc(/C=N\NC(=O)c2ccc3c(c2)OCO3)c1[N+](=O)[O-]	Nrf2 inh 12µM (no result: ATXN2 expr inh)
Cc1ccc(C)c(NC(=O)CN(C)C(=O)c2ccc3[nH]c4c(c3c2)CC(C)CC4)c1 (stereo not drawn)	Nrf2 inh 18µM, A549 tox inconclusive
CC(C)c1ccc(S(=O)(=O)c2cc3cc(Br)ccc3oc2=O)cc1	ATXN2 expr inh 20µM
COCCCN(CC(=O)Nc1ccc(N2CCOCC2)cc1)S(=O)(=O)c1ccccc1	none
CSc1ncccc1C(=O)Nc1cccc(S(=O)(=O)N(C)c2ccccc2)c1	Nrf2 inh 11.6µM
Cn1c(=O)oc2cc(S(=O)(=O)Nc3cccc([N+](=O)[O-])c3)ccc21	none
NS(=O)(=O)c1ccc(CCNC(=O)Cn2c(=O)c3cccn3c3ccc(F)cc32)cc1	none (no result: ATXN2 expr inh, S2 tox)
O=C(CSc1n[nH]c(-c2ccccn2)n1)Nc1ccc(F)cc1	ATXN2 expr inh inconclusive
O=C(CSc1nnc(-c2ccncc2)n1Cc1ccco1)Nc1nc(-c2ccccc2)cs1	Nrf2 inh 13µM, A549 tox inconclusive
O=C(Nc1nc2ccc(F)cc2s1)c1nc(S(=O)(=O)Cc2ccccc2)ncc1Cl	ATXN2 expr inh inconclusive, Nrf2 inh inconclusive, S2 tox 14µM, A549 tox inconclusive
CCOC(=O)c1ccc(N2C(=O)c3n[nH]c(C)c3C2c2ccc(OC)cc2OC)cc1 (stereo not drawn)	Nrf2 inh 18µM, A549 tox inconclusive
Cc1ccc(CNC(=O)CCCCCn2c(=O)c3sccc3n(CC(=O)Nc3ccc(C)c(F)c3)c2=O)cc1	none
O=C(Cn1nnc(-c2ccccc2)n1)Nc1cccc(S(=O)(=O)N2CCCC2)c1	Nrf2 inh 16µM
O=C1C(Cl)=C(N2CCN(c3ccccc3[N+](=O)[O-])CC2)C(=O)c2ccccc21	S2 tox inconclusive, Nrf2 ARE act 7.9µM
CCC(C)NC(=O)CSc1nc2ccsc2c(=O)n1-c1ccc(OC)cc1 (stereo not drawn)	Nrf2 inh inconclusive (no result: A549 tox)
Cc1ccc(NC(=O)C2CCN(S(=O)(=O)c3cc([N+](=O)[O-])ccc3Cl)CC2)nc1	Nrf2 inh 20.6µM, S2 tox inconclusive, Nrf2 ARE act inconclusive (no result: ATXN2 expr inh)
Cc1c(C(=O)O)oc2ccc(S(=O)(=O)N3CCC(C)CC3)cc12	none (no result: Nrf2 inh)
COc1ccccc1NS(=O)(=O)c1ccc(NC(=O)c2ccccn2)cc1	Nrf2 inh 21µM
CCCn1c(/C=N/Nc2nc3ccccc3[nH]2)nc2ccccc21	ATXN2 expr inh inconclusive, Nrf2 inh 14.6µM, A549 tox inconclusive (no result: S2 tox)
OC1CCCN(c2c3c(nc4cc(-c5cccc(Cl)c5)nn24)CCC3)C1 (stereo not drawn)	Nrf2 inh 4.6µM
CN(C(=O)c1ccc(NC(=O)Cc2cccc(NC(=O)C3CCCN(C(=O)CCc4ccccc4)C3)c2)cc1)C1CCCC1 (stereo not drawn)	Nrf2 inh 14.6µM, S2 tox inconclusive
O=C(CCc1nc2ccccc2c(=O)[nH]1)NCCN1C(=O)S/C(=C\c2ccc(OC(F)F)cc2)C1=O	Nrf2 inh inconclusive
CCCCCC(=O)N1CCCCC1	none
COc1ccccc1C(=O)NCc1ccc2c(c1)CCN2C(=O)c1cccc(C)c1	none (no result: ATXN2 expr inh, Nrf2 inh, S2 tox)
COc1ccc(C2C=C(c3ccc(Br)cc3)Nc3nnnn32)c(OC)c1 (stereo not drawn)	Nrf2 inh 14.6µM (no result: ATXN2 expr inh, S2 tox)
C[n+]1c(-c2ccccc2)cc2c(=Cc3ccccc3)c3ccccc3n21	ATXN2 expr inh 9.5µM, Nrf2 inh 21µM, A549 tox inconclusive (no result: S2 tox)
Cc1ccc(NC(=O)c2ccccc2)cc1	Nrf2 inh inconclusive
Cc1ccc2c(CN3CCN(S(=O)(=O)c4ccccc4C(F)(F)F)CC3)cc(=O)oc2c1C	Nrf2 inh 5.17µM
